# Screening results deposited in PubChem BioAssay by several laboratories.
# In the library only some 2.2% were active in any assay of this set; here they are far more common.
# TROY NFkB inh – blocks TROY-dependent signaling in reporter cells; Q293 LMP1-TROYcd NF-kB luciferase reporter, 4 h; inhibition, % at 10 µM; 360,000 tested, 0.98% active; AID 1347056;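 active means compounds whose plate-normalised and pattern-corrected inhibition of the luciferase reporter signal at the single screening dose is 50% or more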
# HSP90 inh – inhibitors of HSP90 luciferase refolding in rabbit reticulocyte lysate. luciferase refolding luminescence, 3 h. inhibition, % at 5.6 µM. 290,000 tested, 0.91% active. AID 1789;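 active means inhibition above the screen-wide mean plus 3 SD, computed separately per campaign, cut at about 16% in these data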;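 further: 0% = DMSO wells and 100% = 60 µM geldanamycin wells; inhibitors lower the luminescence because luciferase stays unfolded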
# TWEAK Fn14 block – blocks TWEAK-Fn14 interaction in a reporter cell assay; TWEAK-stimulated Fn14 reporter cells, luciferase luminescence, 8 h; inhibition, % at 10 µM; 360,000 tested, 2% active; in the data active means inhibition above about 50%
# LGR2 antag – blocks bursicon-induced cAMP signaling via Drosophila LGR2 | HEK293 LGR2, CRE-luciferase, bursicon-stimulated, 4 h | inhibition, % at 9.99 µM | 380,000 tested, 0.35% active;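 active means drop in luminescence signal, shown as inhibition above about 50% in the replicate tests, limit read from the data, passing the limit was not always enough; inconclusive means probably only some replicates passing the limit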;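 further: agonist challenge used bursicon conditioned medium at about half maximal strength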
# Numbers without * were called inactive; ? = inconclusive; nt = not tested or not shown.
SMILES,TROY NFkB inh,HSP90 inh,TWEAK Fn14 block,LGR2 antag
C[C@@H]1CN([C@@H](C)CO)C(=O)c2cc(-c3ccncc3)cnc2O[C@H]1CN(C)Cc1cccnc1,nt,nt,nt,5
O=C(c1c[nH]c2ccccc12)C(Cl)c1ccccc1 (stereo not drawn),13,1,79*,21
CCc1ccc2[nH]c(=O)c(C(c3nnnn3CCOC)N3CCN(c4ccccc4F)CC3)cc2c1 (stereo not drawn),53*,2,50,nt
COc1cccc2c1C(=O)c1c(O)c3c(c(O)c1C2=O)C[C@](O)(C(C)=O)C[C@H]3O[C@@H]1C[C@@H](N)[C@@H](O)[C@@H](C)O1,77*,nt,97*,1
Nc1nc(N)c2cc(CNc3ccc(Cl)c(Cl)c3)ccc2n1,36,nt,98*,107*
COCC(=O)N1[C@H](C#N)[C@H](c2ccccc2-c2cccc(OC)c2)[C@H]1CO,nt,nt,nt,-4
O=C(C1CCN(c2nnc(N3CCCC3=O)s2)CC1)N1CCN(Cc2ccc3c(c2)OCO3)CC1,-13,33*,-8,nt
CC(C)NC(=O)Nc1ccc2c(c1)CC(=O)N([C@H](C)CO)C[C@@H](C)[C@@H](CN(C)Cc1ccccc1)O2,nt,nt,nt,5
COc1cccc2cc(C(=O)C3=C(O)C(=O)N(CCN(C)C)C3c3ccc(Cl)cc3)oc12 (stereo not drawn),-1,1,60*,0
COc1ccc(S(=O)(=O)Nc2ccc3c(c2)[C@H]2C[C@@H](CC(=O)NCC4CC4)O[C@H](CO)[C@H]2O3)cc1,nt,nt,nt,-21
C[C@H]1CN([C@@H](C)CO)S(=O)(=O)c2ccc(C#CC3CCCC3)cc2O[C@@H]1CN(C)Cc1cncnc1,nt,nt,nt,-5
COCCNc1nc(Oc2cccc(F)c2)c2sccc2n1,-5,nt,13,-12
Cc1nc(Nc2ccc3c(c2)OCCO3)c2oc3ccccc3c2n1,-7,-1,-4,nt
O=C(NC1CCCCC1)N[C@H]1C=C[C@H](CC(=O)N2CCOCC2)O[C@@H]1CO,nt,nt,nt,2
Cc1cc(C)cc(OCC(=O)NCC2CCCO2)c1 (stereo not drawn),73*,2,89*,11
COc1cccc(S(=O)(=O)N2CCC3(CC2)CN[C@H](CO)c2[nH]c4cc(OC)ccc4c23)c1,nt,nt,nt,-15
Cc1ccc(S(=O)(=O)N(C)C[C@H]2Oc3ccc(NC(=O)CCCCCC(=O)Nc4ccccc4N)cc3CC(=O)N([C@@H](C)CO)C[C@@H]2C)cc1,nt,nt,nt,-29
CCN(CC)c1ccc(C(=O)NNC(=O)CCl)cc1,19,6,8,12
O=C1c2ccccc2C(=O)C1c1nccc2ccccc12,55*,5,97*,nt
CCN(CC)c1ccc(C(=C2C=CC(=[N+](CC)CC)C=C2)c2ccccc2)cc1,89*,nt,107*,105*
CCOC(=O)c1c(CSc2nc(C)cc(C)c2C#N)n(C)c2cc(Br)c(OC(C)=O)cc12,27,-4,61*,12
Cc1nc2ccccn2c1-c1ccnn1S(=O)(=O)c1ccc(F)cc1,16,1,52*,14
CC(=O)Nc1cccc(-c2csc(C(C)(O)c3cccc(F)c3)n2)c1 (stereo not drawn),-1,nt,-6,-12
Fc1ccc(NC(=S)NCc2ccccc2)cc1,13,0,107*,-10
CC(C)NC(=O)N(C)C[C@H]1Oc2ccc(NC(=O)Nc3ccccc3)cc2C(=O)N([C@@H](C)CO)C[C@H]1C,nt,nt,nt,-26
SMILES,TROY NFkB inh,HSP90 inh,TWEAK Fn14 block,LGR2 antag
COc1ccccc1C(=O)Oc1cc(N)n(S(=O)(=O)c2ccc(C)cc2)n1,26,1,-1,nt
N#CC(=C=[N-])c1nc2ccccc2nc1-[n+]1cccc(NC(=O)c2ccccc2)c1,-13,4,75*,17
O=C(C[C@H]1C=C[C@H](NC(=O)c2ccc(F)cc2)[C@@H](CO)O1)NCCc1ccccc1,nt,nt,nt,11
COCC(=O)Nc1ccc2c(c1)C(=O)N(C)C[C@@H](OC)[C@@H](C)CN(CC1CCCCC1)[C@H](C)CO2,nt,nt,nt,-1
Cc1nnc(SCC(=O)NC23CC4CC(CC(C4)C2)C3)n(N)c1=O,85*,-3,97*,-13
CCCCn1c(=O)[nH]c(=O)c2c1nc(-c1ccccc1F)n2Cc1ccccc1,-16,0,1,4
O=C(N[C@H]1CC[C@H](CCNS(=O)(=O)c2cccc(Cl)c2)O[C@@H]1CO)c1ccc(F)cc1,nt,nt,nt,-8
Cc1ccc(NC(=S)NC(=O)c2ccc(F)cc2)cc1S(=O)(=O)Nc1cccc(Cl)c1,50*,5,68*,-18
O=C(CSc1nnc(Cn2nnc3ccccc32)o1)N(Cc1ccc(F)cc1)c1ccccc1,43,2,56*,nt
COC(=O)c1c(C)oc2ccc(N(C(=O)c3ccncc3)S(=O)(=O)c3ccc4ccccc4c3)cc12,53*,3,57*,40
Fc1cccc2sc(Nc3nnc(-c4ccccc4)o3)nc12,-47,-1,103*,nt
Cc1ccc2nc(-c3ccc(NC(=O)C(C)Sc4nncs4)cc3)sc2c1 (stereo not drawn),73*,nt,89*,58*
CCOC(=O)C(=Cc1c[nH]c2ccc(S(=O)(=O)N(C)C)cc12)C(=O)OCC,8,8,66*,30
O=C(O)CSc1cc(NS(=O)(=O)c2ccc(Cl)cc2)c2ccccc2c1O,46,14,94*,1
CCC1CCCCN1CC(=O)c1c(C)[nH]c2ccc(OC)cc12 (stereo not drawn),-3,-2,85*,-8
COc1cccc2c1C(=N)c1c(O)c3c(c(O)c1C2=O)CC(O)(C(C)=O)CC3OC1CC(N)C(O)C(C)O1 (stereo not drawn),-43,nt,-139,nt
CCCC#Cc1ccc2c(c1)O[C@@H](CN(C)C(=O)NC(C)C)[C@@H](C)CN([C@H](C)CO)S2(=O)=O,nt,nt,nt,-4
COc1ccccc1N(C)S(=O)(=O)c1ccc(C(=O)Nc2ccc3nc(C)sc3c2)cc1,50*,-5,50,26
O=C(/C=C\c1ccco1)Nc1nc(-c2ccc3ccccc3c2)cs1,48,-1,83*,55*
CC(=O)c1c(C)[nH]c(C(=O)OCC(=O)Nc2ccc(Cl)cc2[N+](=O)[O-])c1C,44,1,64*,-1
CCC(=O)N1[C@@H](CO)[C@@H](c2ccccc2)C12CN(Cc1nccs1)C2,nt,nt,nt,1
O=C(c1ccc(CSc2nc3ccncc3[nH]2)cc1)N1CCN(c2cccc(Cl)c2)CC1,54*,-2,61*,65*
O=C(NC1CCCCC1)N1CC(=O)N2[C@H](C1)[C@H](c1ccc(/C=C/c3ccccc3)cc1)[C@@H]2CO,nt,nt,nt,10
N#C[C@H]1[C@H](c2ccc(C#Cc3ccccc3F)cc2)[C@H](CO)N1C(=O)C1CCC1,nt,nt,nt,102*
Cc1nc2ccccn2c1/C(O)=C1\C(=O)C(=O)N(CCN2CCOCC2)C1c1cccs1 (stereo not drawn),-14,1,12,5
O=C(Nc1cccc(C(F)(F)F)c1)Nc1ccc(N2CCCC2)c(S(=O)(=O)Nc2ccccc2Cl)c1,41,0,80*,12
Cc1nc(C)c(C(=O)Nc2nc3c(C)cccc3s2)o1,35,3,70*,-5
CO[C@H]1CN(C)C(=O)c2cc(NC(=O)C3CCOCC3)ccc2OC[C@H](C)N(Cc2nccs2)C[C@@H]1C,nt,nt,nt,5
COc1ccc(-n2c(/C=C3\C(=O)N(C)c4ccccc43)nc3ccccc3c2=O)cc1,29,2,44,29
COc1ccc(-c2cc(=O)c3c(O)c(OC)c(OC)c(OC)c3o2)cc1,-23,nt,-34,-17
